Where “and” joins values, the source holds several entries; their conditions need not be identical. Equal values may be shown once. Records with an inconclusive call do not appear. A call without a number means that no potency is given here. A number with no mark means an inactive call. Calls of active or inactive are those of the source. Calls follow the shape of the full dose curve.
Potency is read from the fitted curve at half-maximal effect.

This test is described as follows: qHTS assay to identify small molecule agonists of the hypoxia (HIF-1) signaling pathway - cell viability counter screen (AID 1224844). Also: nearly all actives have a fitted effect of over 50% in size. To be noted: HRE-bla ME-180 viability, CellTiter-Glo luminescence, 17 h; series mostly up to 76.8 µM. The source says:
National Center for Advancing Translational Sciences [NCATS]
NIH Chemical Genomics Center [NCGC]
U.S. Environmental Protection Agency [EPA]
National Institutes of Environmental Health Sciences [NIEHS]
National Toxicology Program [NTP]
U.S. Food and Drug Administration [FDA]
Hypoxia-inducible factor-1 (HIF-1) is the major hypoxia-regulated transcription factor that controls cellular responses to low oxygen concentration. HIF-1 is composed of two subunits: hypoxia responsive HIF-1-alpha and constitutively expressed HIF-1-beta, which is also known as aryl hydrocarbon receptor nuclear translocator. During hypoxic conditions, HIF-1-alpha heterodimerizes with HIF-1-beta and translocates into the nucleus where the HIF-1 complex binds to the hypoxia-response element (HRE) and activates expression of target genes such as VEGF (vascular endothelial growth factor). The HIF-1 pathway is essential to normal growth and development, and is involved in the pathophysiology of cancer, inflammation, and ischemia.
Using a beta-lactamase reporter-gene under control of the hypoxia response element, a cell-based assay [CellSensor(TM) HRE-bla ME-180 from Life Technologies, Carlsbad, CA] was used to measure hypoxia-induced signaling. Tox21 10K library compounds were measured for their ability to induce the reporter gene activity. The cytotoxicity of the Tox21 compound library against HRE-bla ME-180 cell line was tested in parallel by measuring cell viability using CellTiter-Glo assay (Promega, Madison, WI) in the same assay wells.
Tox21 Assay Protocol Summary:
HRE-bla ME-180 cells were dispensed at 2,000 cells per well in 6 uL of assay medium containing 0.5% dialyzed FBS into black wall/clear-bottom 1536-well plates using a Multidrop Combi (Thermo Scientific, Waltham, MA) dispenser. After the assay plates were incubated at 37C and 5% CO2 for 5 hrs, 23 nL of compounds dissolved in DMSO, positive controls or DMSO only was transferred to each well of the assay plate using a Pintool station (Kalypsys, San Diego, CA). The assay plates were incubated at 37C and 5% CO2 for 17 hrs. One uL of LiveBLAzerTM B/G FRET substrate (CCF4-AM) (Life Technologies) was added to each well using a Flying Reagent Dispenser (FRD, Aurora Discovery, San Diego, CA). After 2 hr incubation at room temperature, fluorescence intensity (405 nm excitation, 460 nm and 530 nm emissions) was measured using an Envision plate reader (PerkinElmer, Shelton, CT). For cytotoxicity, 4 ul/well of CellTiter-Glo reagent was added into the assay plates using an FRD. After 30 min incubation at room temperature, the luminescence intensity was measured using a ViewLux plate reader (PerkinElmer).
Regarding `NC(=O)c1ccccc1N`, the Potency entry was “inactive”.
On the same count and under the same terms, the value for `CCOC(/C=C(\C)CCC=C(C)C)OCC` was “inactive”; that for `CCc1c(C(=O)O)c(=O)cnn1-c1ccc(Cl)cc1` was “inactive”; that for `O=C(Nc1ccc(Cl)cc1)Nc1ccc(Cl)c(C(F)(F)F)c1` was 26.8 µM (active).
With `CS(C)(=O)=O`, the Potency result was “inactive”.
The same measure, in the same setting: the value for `Nc1ncnc2c1ncn2[C@@H]1O[C@H](COP(=O)(O)O)[C@@H](O)[C@H]1O` was “inactive”.
As for `O=S(=O)(O)c1cc(S(=O)(=O)O)c2ccc3c(S(=O)(=O)O)cc(S(=O)(=O)O)c4ccc1c2c43`, the activity change, negative = cytotoxicity is 1.23% [at 15.8 µM].
With `C(=C/c1ccccc1)/c1ccccc1`, the Potency entry is “inactive”.
For the compound `CCCCN(C)C`, the Potency result was “inactive”.
With `Cc1cn[nH]c1`, the Potency entry was “inactive”.
On the same count and under the same terms, under `CC(C)N=C(N)/N=C(\N)Nc1ccc(Cl)cc1` stands “inactive”; under `O=C1c2c(O)ccc([N+](=O)[O-])c2C(=O)c2c([N+](=O)[O-])ccc(O)c21`, 6.85 µM (active).
As for `CCCCOCC`, the Potency result is “inactive”.
The same measure, in the same setting: under `CN(C)CCCN1c2ccccc2CCc2ccccc21` stands 38.9 µM (active); under `CCO[Si](CCCSSSSCCC[Si](OCC)(OCC)OCC)(OCC)OCC`, 19.5 µM (active); under `CCCCCCCC/C=C\CCCCCCCC(=O)N(C)CC(=O)O`, 49 µM (active).
The same measure, in the same setting: under `CCN(CC)CCCN(c1ccccc1)C1Cc2ccccc2C1` stands 23.9 µM (active); under `N#CSCSc1nc2ccccc2s1`, 6.92 µM (active).
Take `CCCCCCCC/C=C\CCCCCCCC(=O)OCCOC(=O)CCCCCCC/C=C\CCCCCCCC`: the Potency result was “inactive”.
With `CCOC(=O)COc1ccc(C)cc1`, the Potency result is “inactive”.
Same read-out and setting: under `CN(C)CCN1CCOCC1` stands “inactive”; under `CN(Cc1cc(Br)cc(Br)c1N)C1CCCCC1`, “inactive”.
Regarding `CC(C)=CC1CC(C)CCO1` (stereo not given), the Potency result was “inactive”.
On the same count and under the same terms, the value for `CC1(C)C(=O)N(Br)C(=O)N1Br` was “inactive”.
In the case of `C=CC(=O)OCC(O)COc1ccccc1` (stereo not given), the Potency was 38.9 µM (active).
On the same count and under the same terms, the value for `C=CC(=O)OCCC#N` was “inactive”; that for `CC1CNCC(C)O1` (stereo not given) was “inactive”.
Take `CCC1(c2cnc[nH]2)Cc2ccccc2C1`: the Potency result is “inactive”.
As for `CCCCCCCCCCCCCOP(=O)(O)O`, the Potency entry is “inactive”.
Consider `COc1cccc(O)c1`, for which the Potency entry was “inactive”.
Same read-out and setting: the value for `C[C@@]12C(=O)OC(=O)[C@]1(C)C1CCC2O1` was “inactive”; that for `CN1CCN(C2Cc3ccccc3Sc3ccc(Cl)cc32)CC1` (stereo not given) was 23.9 µM (active); that for `Clc1cc(Cl)c(-c2c(Cl)c(Cl)cc(Cl)c2Cl)cc1Cl` was “inactive”.
Consider `CSc1ccc2c(c1)N(CCC1CCCCN1C)c1ccccc1S2` (stereo not given), for which the Potency is 21.8 µM (active) and 21.3 µM (active).
For `COc1cccc(CCc2ccccc2OCC(CN(C)C)OC(=O)CCC(=O)O)c1` (stereo not given), the Potency is 19 µM (active).
As to `COCC(=O)O[C@]1(CCN(C)CCCc2nc3ccccc3[nH]2)CCc2cc(F)ccc2[C@@H]1C(C)C`, the Potency was 16.9 µM (active).
Consider `O=C1NC2CCCCN2C12CCN(CCCN1c3ccccc3CCc3ccc(Cl)cc31)CC2` (stereo not given), for which the Potency entry was “inactive”.
Take `O=C(Nc1ccc(Cl)c(Cl)c1)c1cc(Cl)cc(Cl)c1O`: the Potency is 19.5 µM (active).
Still for that read-out and setting: under `C[C@]12CC[C@H]3C(=CCc4cc(O)ccc43)[C@@H]1CCC2=O` stands 38.9 µM (active); under `O=C1OC(=O)c2ccc3c4c(ccc1c24)C(=O)OC3=O`, “inactive”.
